From PubChem BioAssay (NCATS) come the findings set out here.

Inconclusive results are not listed. Activity calls are given as the source filed them. Unless noted, calls come from the whole dose curve; as a rule, active = well fitted curve in the direction sought with a large enough effect; inconclusive = small, poorly fitted or top-dose-only effect, or another doubt; inactive = no such curve, though single readings can be large; an effect the other way counts as inactive or inconclusive.

In experiment [1] the target is Cytochrome P450 1A2 (Homo sapiens) (UniProt P05177). The experiment can be described thus: p450-cyp1a2 (AID 410; calls by dose curve; note: potency is the fitted concentration of half-maximal effect;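 for activity change, negative = inhibition: -100% = full effect of reference inhibitor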). The gist of the method:
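Luminescent readout of luciferin formed from Luciferin-ME by human CYP1A2; data normalized against complete inhibition by 57 uM furafylline. Enzyme 20nM, substrate 100uM at Km, 100mM KPO4 buffer, 60 min reaction at room temperature.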

In experiment [2] the target is Glucocorticoid receptor (Homo sapiens) (UniProt P04150). Briefly: GR-GFP Redistribution (AID 450;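 active = compounds whose dose series gives a full or clear partial fitted curve of increased nuclear translocation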; note: potency is the fitted concentration of half-maximal effect). Conditions: U2OS GR-GFP nuclear translocation, laser cytometry, 2 h.
Glucocorticoid receptor (Homo sapiens), sequence (P04150 whole entry, looked up): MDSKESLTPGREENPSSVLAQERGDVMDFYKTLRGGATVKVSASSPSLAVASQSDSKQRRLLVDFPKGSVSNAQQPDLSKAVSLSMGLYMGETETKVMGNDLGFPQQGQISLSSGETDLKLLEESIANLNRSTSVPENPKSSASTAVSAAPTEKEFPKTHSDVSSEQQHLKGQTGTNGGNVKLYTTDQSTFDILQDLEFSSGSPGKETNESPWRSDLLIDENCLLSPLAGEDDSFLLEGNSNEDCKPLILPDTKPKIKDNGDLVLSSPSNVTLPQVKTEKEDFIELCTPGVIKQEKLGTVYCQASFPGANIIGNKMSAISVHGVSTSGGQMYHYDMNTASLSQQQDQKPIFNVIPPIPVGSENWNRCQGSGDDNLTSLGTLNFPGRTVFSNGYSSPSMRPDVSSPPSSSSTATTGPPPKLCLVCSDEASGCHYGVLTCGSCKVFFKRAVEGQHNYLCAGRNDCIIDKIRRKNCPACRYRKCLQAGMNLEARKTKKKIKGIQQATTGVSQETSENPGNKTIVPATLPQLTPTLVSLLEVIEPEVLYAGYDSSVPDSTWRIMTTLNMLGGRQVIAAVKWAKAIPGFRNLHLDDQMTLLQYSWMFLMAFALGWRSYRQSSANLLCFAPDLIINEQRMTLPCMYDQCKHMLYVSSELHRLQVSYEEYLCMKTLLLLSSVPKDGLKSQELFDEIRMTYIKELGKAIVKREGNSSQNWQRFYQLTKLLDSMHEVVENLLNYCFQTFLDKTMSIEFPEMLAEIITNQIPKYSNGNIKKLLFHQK
Experiment [3] has the same target. The experiment can be described thus: GR-EFC Redistribution (AID 451; calls by dose curve; note: potency is the fitted concentration of half-maximal effect). Conditions: CHO-K1 GR-EFC translocation, beta-gal luminescence, 2 h. In short, it runs like this:
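CHO-K1 cells stably expressing nuclear-localized β-gal enzyme acceptor and GR fused C-terminally to the enzyme donor fragment; ligand-driven nuclear translocation restores β-gal by complementation. Compounds titrated up to 46 uM final, 2 h at 37 °C; luminescence read.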

Experiment [4] addresses Mitogen-activated protein kinase 10 (Mus musculus) (UniProt Q61831). The experiment can be described thus: JNK3 AlphaScreen Assay (AID 530; active = well fitted curve in either direction with a large enough effect, not every such curve was filed as active;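 note: kinase came from lysate of stimulated human HepG2 cells; signal reports phosphorylation of biotinylated GST-cJun 1-79 at Ser73 with 10 µM ATP; % is set by controls: 0 for no effect and ±100 for the full control effect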). In short, it runs like this:
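Inhibitors reduce antibody binding to phosphorylated biotin-cJun, lowering AlphaScreen luminescence. Lysates from HepG2 cells pre-activated by IL-1beta plus TNF-alpha supplied JNK3; compounds were titrated.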
In general terms: Bead proximity is the source of the signal in Alpha formats.

The target in experiment [5] is 3',5'-cyclic-AMP phosphodiesterase 4B (Homo sapiens) (UniProt Q07343). The experiment can be described thus: qHTS Assay for Inhibitors of PDE-IV (AID 607; active = well fitted activation curve with a large enough effect in the main read-out, with a control signal flat, not every such curve was filed as active; note: % of control where 0% means no effect). In short, it runs like this:
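HEK293 ACTOne cells with CNG channel (1000/well), endogenous PDE4; membrane potential dye, compounds up to 22.9 uM final. Fluorescence Ex 535/Em 590; RO 20-1724 (100 uM final) as reference.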
For orientation: In qHTS, concentration-response curves come from the screen itself.

Experiment [6] is described as follows: qHTS Assay for Lipid Storage Modulators (AID 1519; calls by dose curve; for activity change, negative = inhibition: % is set by controls: 0 for no effect and ±100 for the full control effect). Conditions: Drosophila S3 cells, BODIPY lipid droplet/cell ratio, laser cytometry, cells loaded with oleic acid; for activity change, negative = inhibition: at 57.5 µM (top of the series). In short, it runs like this: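 Cells seeded at 5,000 per well were treated with compounds over a concentration series and loaded with oleic acid (400 uM, as added). Lipid droplet fluorescence (488 nm excitation, 500-530 nm channel) was read by laser-scanning cytometry and normalized to 20 uM Triacsin C.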

For experiment [7], the target named is DNA dC->dU-editing enzyme APOBEC-3G (Homo sapiens) (UniProt Q9HC16). Briefly: qHTS for inhibitors of Vif-A3G interactions: Validation (AID 588379). Note: 0% is about no effect. In short, it runs like this: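 HeLa cells stably expressing Vif and A3G-eYFP, 700 cells/well, incubated overnight at 37 deg C, then exposed to compound overnight at 37 deg C. Inhibition of Vif-mediated degradation read as increased yellow fluorescence (Ex 488/Em 500-530) by laser-scanning cytometry.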
DNA dC->dU-editing enzyme APOBEC-3G (Homo sapiens), sequence (Q9HC16 whole entry, looked up): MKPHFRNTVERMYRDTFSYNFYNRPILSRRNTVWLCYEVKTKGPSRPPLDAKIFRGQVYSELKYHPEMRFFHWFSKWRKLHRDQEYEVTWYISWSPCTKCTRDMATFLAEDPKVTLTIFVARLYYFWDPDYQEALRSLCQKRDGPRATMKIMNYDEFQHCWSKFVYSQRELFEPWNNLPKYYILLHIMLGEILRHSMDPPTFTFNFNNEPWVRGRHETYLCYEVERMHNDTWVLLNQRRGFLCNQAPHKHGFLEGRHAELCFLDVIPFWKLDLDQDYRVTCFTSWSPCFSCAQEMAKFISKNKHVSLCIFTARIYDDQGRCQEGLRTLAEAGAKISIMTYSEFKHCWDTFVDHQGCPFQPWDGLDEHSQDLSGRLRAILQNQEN

Experiment [8] concerns Zika virus NS2B-NS3 protease. Briefly: Primary screen GU AMC qHTS for Zika virus inhibitors (AID 1347154).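 Note: 0% = no-inhibitor control and -100% = no-enzyme control; nearly all actives have a fitted effect of over 70% in size.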 In short, it runs like this: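 Unlinked Zika NS2B hydrophilic domain/NS3 protease domain noncovalent complex (25 nM final) in 10 mM Tris-HCl pH 8.0, 0.01% Tween 20, with AMC peptide substrate. Fluorescence (ex 340, em 450 nm) change over 15 min, room temperature; percent inhibition fitted to 4-parameter Hill equation.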

Experiment [9] in a line: Primary qHTS for small molecule stabilizers of the endoplasmic reticulum resident proteome: Secreted ER Calcium Modulated Protein (SERCaMP) assay (AID 1508630). For activity change, negative = inhibition: % is set by controls: 0 for no effect and ±100 for the full control effect. Note: potency is the fitted concentration of half-maximal effect. The gist of the method:
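GLuc-SERCaMP-expressing SH-SY5Y cells, pretreated 16 h with compound, are challenged with thapsigargin to empty ER calcium stores; after 4 h, coelenterazine is added directly to the medium and luminescence is imaged.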

Experiment [10] has as its target Ubiquitin carboxyl-terminal hydrolase 1 (Homo sapiens) (UniProt O94782). Briefly: Inhibitors of USP1/UAF1: Pilot qHTS (AID 504865).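 Note: rhodamine fluorescence freed from ubiquitin-rhodamine substrate followed over time; top concentration of the series differs between compounds; % is set by controls: 0 for no effect and ±100 for the full control effect; nearly all actives have a fitted effect of over 35% in size.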 The gist of the method: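 1nM USP1/UAF1 + cpd, 15 min RT; start w/ Ub-Rho 150nM final; kinetic FL 480/540 nm, 6 reads q60 s. Buffer 50mM HEPES pH 7.8, 0.5mM EDTA, 1mM TCEP, 0.01% Tween-20, 0.1 mg/ml BSA.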
Experiment [11] has as its target Cytochrome P450 3A4 (Homo sapiens) (UniProt P08684). Briefly: qHTS Assay for Activators of Cytochrome P450 3A4 (AID 885). Note: nearly all actives have a fitted effect of over 65% in size. The gist of the method:
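Human CYP3A4 (20 nM) with Luciferin-PPXE at 25 uM (its KM) in 200 mM KPO4; 10 min compound preincubation, then NADPH regeneration and 60 min reaction at RT. Luciferin read by luminescence; normalized to 57 uM ketoconazole full inhibition.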

The mark [12] stands for this setting: measured here: cell count channel max response.
Setting [13] is: measured here: lipid channel max response.

3',5'-cyclic-AMP phosphodiesterase 4B (Homo sapiens), sequence (Q07343 whole entry, looked up): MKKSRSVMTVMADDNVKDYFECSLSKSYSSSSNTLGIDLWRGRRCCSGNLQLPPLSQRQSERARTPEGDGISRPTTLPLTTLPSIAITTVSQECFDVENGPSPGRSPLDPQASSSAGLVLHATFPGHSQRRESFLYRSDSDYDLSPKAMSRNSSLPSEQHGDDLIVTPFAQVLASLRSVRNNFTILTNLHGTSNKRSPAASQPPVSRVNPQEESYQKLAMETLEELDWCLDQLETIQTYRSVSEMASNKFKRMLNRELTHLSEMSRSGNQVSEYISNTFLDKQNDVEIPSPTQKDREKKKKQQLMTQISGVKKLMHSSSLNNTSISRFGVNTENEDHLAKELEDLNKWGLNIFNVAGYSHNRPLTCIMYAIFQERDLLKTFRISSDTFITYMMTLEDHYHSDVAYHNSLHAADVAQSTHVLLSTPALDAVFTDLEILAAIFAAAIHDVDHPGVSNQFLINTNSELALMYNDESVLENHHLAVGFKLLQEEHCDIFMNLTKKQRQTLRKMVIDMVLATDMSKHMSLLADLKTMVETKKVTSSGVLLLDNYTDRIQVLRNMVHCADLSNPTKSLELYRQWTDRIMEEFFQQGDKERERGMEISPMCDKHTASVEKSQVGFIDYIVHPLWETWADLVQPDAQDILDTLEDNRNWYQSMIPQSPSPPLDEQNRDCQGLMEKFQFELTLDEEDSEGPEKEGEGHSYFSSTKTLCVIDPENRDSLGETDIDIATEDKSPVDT
Ubiquitin carboxyl-terminal hydrolase 1 (Homo sapiens), sequence (O94782 whole entry, looked up): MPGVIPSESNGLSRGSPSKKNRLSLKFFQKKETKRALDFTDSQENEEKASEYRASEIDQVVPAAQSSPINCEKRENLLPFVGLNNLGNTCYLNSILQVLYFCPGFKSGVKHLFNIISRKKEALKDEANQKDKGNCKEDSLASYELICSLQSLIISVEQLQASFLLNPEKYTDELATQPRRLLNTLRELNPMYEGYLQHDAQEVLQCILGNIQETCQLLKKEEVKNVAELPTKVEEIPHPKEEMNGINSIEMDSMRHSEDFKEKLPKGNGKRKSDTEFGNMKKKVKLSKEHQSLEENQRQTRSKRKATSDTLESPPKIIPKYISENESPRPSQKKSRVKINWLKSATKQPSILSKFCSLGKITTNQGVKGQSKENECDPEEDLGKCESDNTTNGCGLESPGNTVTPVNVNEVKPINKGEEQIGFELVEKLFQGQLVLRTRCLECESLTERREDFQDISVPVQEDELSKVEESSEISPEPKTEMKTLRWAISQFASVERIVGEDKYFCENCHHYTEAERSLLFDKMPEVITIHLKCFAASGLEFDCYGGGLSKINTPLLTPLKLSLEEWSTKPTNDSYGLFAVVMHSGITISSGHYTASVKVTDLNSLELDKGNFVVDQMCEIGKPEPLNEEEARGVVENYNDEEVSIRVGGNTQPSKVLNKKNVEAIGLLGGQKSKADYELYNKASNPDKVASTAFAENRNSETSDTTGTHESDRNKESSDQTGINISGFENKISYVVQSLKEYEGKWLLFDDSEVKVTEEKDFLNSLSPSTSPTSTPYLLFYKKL
Cytochrome P450 1A2 (Homo sapiens), sequence (P05177 whole entry, looked up): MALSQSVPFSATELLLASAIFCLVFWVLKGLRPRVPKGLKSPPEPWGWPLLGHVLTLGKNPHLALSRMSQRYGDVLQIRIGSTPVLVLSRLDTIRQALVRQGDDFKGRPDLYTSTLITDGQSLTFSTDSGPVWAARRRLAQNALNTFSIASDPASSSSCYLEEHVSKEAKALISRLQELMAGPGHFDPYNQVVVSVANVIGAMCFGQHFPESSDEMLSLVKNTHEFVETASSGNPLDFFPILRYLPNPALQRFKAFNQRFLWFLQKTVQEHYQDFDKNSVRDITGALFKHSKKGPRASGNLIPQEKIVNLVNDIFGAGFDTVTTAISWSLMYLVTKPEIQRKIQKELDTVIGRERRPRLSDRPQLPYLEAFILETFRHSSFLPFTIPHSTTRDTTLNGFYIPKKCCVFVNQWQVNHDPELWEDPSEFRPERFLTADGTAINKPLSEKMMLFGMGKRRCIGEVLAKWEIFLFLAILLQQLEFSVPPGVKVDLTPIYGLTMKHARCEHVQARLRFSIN
Cytochrome P450 3A4 (Homo sapiens), sequence (P08684 whole entry, looked up): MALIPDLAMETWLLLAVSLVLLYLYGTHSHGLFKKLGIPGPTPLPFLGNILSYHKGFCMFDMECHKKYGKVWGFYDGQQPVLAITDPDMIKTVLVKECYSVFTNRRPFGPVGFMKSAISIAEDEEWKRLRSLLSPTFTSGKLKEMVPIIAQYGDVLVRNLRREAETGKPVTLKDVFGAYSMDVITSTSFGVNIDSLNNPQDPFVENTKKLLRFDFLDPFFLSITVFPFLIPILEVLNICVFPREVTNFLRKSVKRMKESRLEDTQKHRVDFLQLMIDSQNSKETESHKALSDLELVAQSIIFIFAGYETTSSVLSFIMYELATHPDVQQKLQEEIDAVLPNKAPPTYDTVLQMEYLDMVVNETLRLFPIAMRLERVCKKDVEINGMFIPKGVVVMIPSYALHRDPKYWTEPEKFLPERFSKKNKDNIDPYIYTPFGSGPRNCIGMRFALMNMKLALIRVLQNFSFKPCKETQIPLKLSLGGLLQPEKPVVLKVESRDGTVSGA

On to `CCCCCCCCCCCCC/C=C\[C@@H](O)[C@H](CO)NC(C)=O`, for which the Potency in [1] was 20 µM (active); in experiment [2], > 46 µM (inactive); in experiment [3], > 46 µM (inactive). For the same molecule, the Potency entry in [4], in experiment [5], in experiment [7], in experiment [8] and in experiment [9] was “inactive” in each case. Moreover, the activity change, negative = inhibition in experiment [6] is -6.83% (inactive). The results for the max response in experiment [6] (setting [12]) and in [6] (setting [13]) were 9.95% and -0.444%, respectively.

Consider `N[C@H](C(=O)O)C1[C@H](C(=O)O)[C@H]1C(=O)O` (stereo partly specified), for which the Potency in [2] and in experiment [3] was > 46 µM (inactive) each time. Besides, the Potency result in [4], in experiment [5], in [10], in [7], in [8] and in [9] was “inactive” each time. Moreover, the activity change, negative = inhibition in experiment [6] is 1.13% (inactive). Also, the values for the max response in experiment [6] (setting [12]) and in experiment [6] (setting [13]) were -12.3% and -12.9%, respectively.

Consider `CC(=O)OCCNC(=O)c1cccnc1`, for which the Potency in experiment [2] and in experiment [3] was > 46 µM (inactive) each time. Besides, the Potency result in experiment [4], in [11], in experiment [10], in [7], in experiment [8] and in experiment [9] was “inactive” throughout. Moreover, the activity change, negative = inhibition in experiment [6] is 8.28% (inactive). Further, the max response was 15.6% in [6] (setting [12]) and 27.8% in [6] (setting [13]).

`C[C@](N)(COP(=O)(O)O)C(=O)O`: the Potency in experiment [2] is > 46 µM (inactive); in experiment [3] it was > 46 µM (inactive); in experiment [9], 31.6 µM (active). The Potency entry in experiment [4], in experiment [10], in [7] and in experiment [8] was “inactive” throughout. Also, the activity change, negative = inhibition in experiment [6] was 4.7% (inactive). Besides, the max response worked out at 16.3% in experiment [6] (setting [12]) and 21.4% in [6] (setting [13]).

`CC[C@](N)(CCC(=O)O)C(=O)O`: the Potency in experiment [2] and in experiment [3] was > 46 µM (inactive) throughout. The Potency result in experiment [4], in experiment [10], in experiment [7], in experiment [8] and in [9] was “inactive” each time. Also, the activity change, negative = inhibition in experiment [6] was -0.484% (inactive). Moreover, the results for the max response in [6] (setting [12]) and in experiment [6] (setting [13]) were 20.6% and 15.7%, respectively.

Turning to `O=C(O)/C=C1\CCCc2ccccc2[C@H]1O`, the Potency in experiment [2] and in experiment [3] was > 46 µM (inactive) in each case. In experiment [6], the activity change, negative = inhibition was 4.3% (inactive). The max response came to 20.5% in [6] (setting [12]) and 25.8% in [6] (setting [13]). The Potency entry in experiment [10], in [7], in experiment [8] and in experiment [9] was “inactive” in each case.

In the case of `CC(C)C[C@H](NC(=O)N1CCCCCC1)C(=O)N[C@H](Cc1cn(C)c2ccccc12)C(=O)N[C@H](Cc1ccccn1)C(=O)O`, the Potency in experiment [2] and in experiment [3] was > 46 µM (inactive) each time. Besides, the Potency entry in experiment [4], in [5], in [11], in [10], in [7] and in experiment [8] was “inactive” throughout. For the same molecule, the Potency entry in experiment [9] was “inactive”. The activity change, negative = inhibition in experiment [6] is -4.14% (inactive). Also, the max response amounted to 14.7% in experiment [6] (setting [12]) and 9.02% in experiment [6] (setting [13]).

`CC[N+](C)(CC)CC(=O)Nc1c(C)cccc1C`: the Potency in experiment [2] and in experiment [3] was > 46 µM (inactive) each time. In addition, the Potency entry in experiment [4], in experiment [5], in experiment [10], in experiment [7], in experiment [8] and in [9] was “inactive” in each case. Also, the activity change, negative = inhibition in [6] is 0.67% (inactive). For the same molecule, the max response in experiment [6] (setting [12]) is -9.49%; in experiment [6] (setting [13]), -8.79%.

Regarding `CCNC(=O)[C@H]1O[C@H](n2cnc3c(N)nc(NCCc4ccc(CCC(=O)O)cc4)nc32)[C@@H](O)[C@@H]1O`, the Potency in experiment [2] and in [3] was > 46 µM (inactive) in each case. For the same molecule, the Potency entry in experiment [5], in [10], in experiment [7], in experiment [8] and in experiment [9] was “inactive” each time. Moreover, the activity change, negative = inhibition in experiment [6] was -4.61% (inactive). For the same molecule, the max response in experiment [6] (setting [12]) is -14.7%; in experiment [6] (setting [13]), -19.8%.

On to `Cc1cc([C@](C)(N)C(=O)O)ccc1P(=O)(O)O`, for which the Potency in experiment [2] and in experiment [3] was > 46 µM (inactive) in each case. For the same molecule, the Potency result in [4], in experiment [5], in experiment [10], in experiment [7], in experiment [8] and in experiment [9] was “inactive” in each case. The activity change, negative = inhibition in experiment [6] was -5.09% (inactive). For the same molecule, the values for the max response in experiment [6] (setting [12]) and in [6] (setting [13]) were 16.7% and 13.5%, respectively.

On to `N[C@@H](C(=O)O)[C@H](CC(=O)O)c1ccc(Cl)cc1`, for which the Potency entry in experiment [1], in [4], in experiment [5], in [7], in experiment [8] and in [9] was “inactive” each time. Besides, in experiment [3], the Potency is > 46 µM (inactive). Also, in [6], the activity change, negative = inhibition was -4.76% (inactive). Also, the figures for the max response in experiment [6] (setting [12]) and in experiment [6] (setting [13]) were -14.9% and -17.6%, respectively.

As for `N[C@H](C(=O)O)c1cccc(O)c1`, the Potency in experiment [2] and in experiment [3] was > 46 µM (inactive) in each case. Moreover, the Potency result in [4], in experiment [10], in [7], in experiment [8] and in experiment [9] was “inactive” in each case. The activity change, negative = inhibition in experiment [6] was 7.87% (inactive). The max response was determined as 12.7% in experiment [6] (setting [12]) and 24.7% in experiment [6] (setting [13]).
